High-throughput results from PubChem BioAssay.
TRHR agonist = agonists of human TRH receptor; 0.18% of 360,000 active; activation, % at 2 µM; P34981; TRHR cells, calcium flux fluo-8, FDSS agonist mode
Target sequence (P34981 whole entry, looked up): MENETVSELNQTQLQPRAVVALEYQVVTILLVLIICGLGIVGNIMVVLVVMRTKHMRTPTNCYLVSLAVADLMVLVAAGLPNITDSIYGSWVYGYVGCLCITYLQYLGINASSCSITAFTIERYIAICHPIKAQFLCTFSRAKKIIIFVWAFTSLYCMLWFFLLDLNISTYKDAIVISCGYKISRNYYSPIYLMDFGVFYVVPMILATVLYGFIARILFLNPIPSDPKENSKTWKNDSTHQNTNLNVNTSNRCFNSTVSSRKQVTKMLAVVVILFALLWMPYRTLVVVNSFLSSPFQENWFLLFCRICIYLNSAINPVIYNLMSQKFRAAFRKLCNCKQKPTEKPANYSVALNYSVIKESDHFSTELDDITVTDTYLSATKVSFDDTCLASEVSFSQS
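Fluo-8-loaded TRHR cells; 10 s baseline, compound added, kinetic Ca2+ fluorescence read 1/s, agonist mode.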
D1 ag = agonists of human D1 dopamine receptor; AID 504660; HEK293 T-REx D1 cells, calcium flux, agonist mode; activation, % at 2 µM; P21728; 1% of 360,000 active
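Inducible HEK293 T-REx D1 cells, force-coupled to calcium signalling, were plated at 4000 cells/well with tetracycline and held overnight at 30 C. After no-wash calcium dye loading, compound-evoked calcium rise over 180 s flagged agonists.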
D1 antagonist = human D1 dopamine receptor antagonism. HEK293 TREx D1 cells, calcium flux, dopamine EC80; active compounds read low. P21728. 3.2% of 360,000 active. activity change, negative = inhibition, % at 10 µM; in the data active means activity change below about -30%
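Antagonism measured as reduced calcium response to an EC80 dopamine addition following 180 s compound pre-read; cells were inducible HEK293 Trex D1 plated overnight at 30 C, read kinetically at 1 cycle/sec.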
D1 potentiator = human D1 dopamine receptor positive modulation; P21728; HEK293 TREx D1 cells, calcium flux, dopamine EC20 potentiation; AID 504651; 0.036% of 360,000 active; potentiation, % at 10 µM; in the data active means potentiation above about 30%
TRHR enhancer = allosterically enhances the human TRH receptor; TRHR cells, fluo-8 calcium fluorescence, EC20 TRH enhancement; 0.66% of 360,000 active; enhancement, % at 2 µM; in the data active means enhancement above about 30%
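TRHR-expressing cells loaded with fluo-8 calcium dye were read kinetically (ex 480/em 530) during compound addition, then stimulated with an EC20 of TRH (10 nM final). Enhancement of the Gq-mediated intracellular calcium response was scored.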
Numbers stand for hits; i = inactive; nt = no result given; ! = not active in a repeat. This is a sample that favours compounds with a hit; in the whole collection about 4.7% have one here. Unless noted, no stated cut-off is given here; in the data, active means activation above about 30%; inactive means the rest.

SMILES	TRHR agonist	D1 ag	D1 antagonist	D1 potentiator	TRHR enhancer
Cc1ccc(NC(=O)c2ccccc2NS(=O)(=O)c2ccc(F)cc2)cc1S(=O)(=O)N1CCCCC1	i	i	i	i	i
Cc1nn(-c2ccc(F)cc2F)c2c1-c1nc(N3CCCC3)ncc1CC2	i	i	-42	i	i
NC(=O)CS(=O)(=O)c1nc2ccccc2n1Cc1ccccn1	i	i	-38.1	i	i
CCOC(=O)Cc1csc(NS(=O)(=O)c2cccc([N+](=O)[O-])c2)n1	i	i	i	i	36
Cc1nc(N)nc(N)c1/C=C/C(C)(C)c1ccc(Cl)cc1	i	38.2	i	i	i
O=C(NCc1ccccc1)c1nc2ccccc2s1	i	i	-38.7	i	i
Fc1cccc(NC(=S)NC2CCCCCCC2)c1	i	i	i	i	i
Oc1ccc(NCc2ccccc2OCc2ccc(Cl)cc2)cc1	i	i	i	i	47
COC(=O)c1ccc2c(=O)n(CCCCCC(=O)N3CCN(c4cc(Cl)ccc4C)CC3)c(=O)[nH]c2c1	i	i	i	i	i
CCOc1ccc(Oc2ccccc2NC(=O)CSCC(=O)Nc2cc(C)on2)cc1	i	i	-44	i	i
c1ccc(COc2ccc(CNCc3cccs3)cc2)cc1	i	129.1	i	41.9	i
COc1ccc(NC(=O)CN(c2ccc([N+](=O)[O-])cc2)S(=O)(=O)c2ccccc2)cc1	i	32.7	i	i	i
CCc1ccc(CN(Cc2cn[nH]c2-c2ccc(OC)cc2)C(=O)Nc2cc(Cl)ccc2OC)cc1	i	i	-62	i	i
COc1ccc(OC)c(C2=NS(=O)(=O)N(C)C(C(=O)NCc3cccs3)=C2)c1	i	40.9	i	i	i
CCC(=O)OCC(=O)c1c(N)n(Cc2ccccc2)c(=O)n(C)c1=O	i	i	i	i	i
COC(=O)c1ccc(Sc2ccc(C)cc2)c(N)c1	i	i	-36	i	i
OCCN(CCO)CC(O)COc1ccc(C23CC4CC(CC(C4)C2)C3)cc1 (configuration not stated)	i	31.2	i	i	i
Cc1ccc(-n2nc(C)c3c(C)cc(=O)n(CC(=O)Nc4ccc(Br)cc4F)c32)cc1	i	i	i	i	i
O=C(Nc1cccc(Cl)c1Cl)c1cc(S(=O)(=O)N2CCCCC2)ccc1F	i	i	i	i	i
Nc1cccc(-c2cn3cccnc3n2)c1	i	i	-30	i	i
CCOC(=O)CC(NC(=O)CCc1c(C)nc2c(c1C)c(=O)n(C)c(=O)n2C)c1ccc(OCC)c(OC)c1 (configuration not stated)	i	i	-33	i	i
COC(=O)c1ccc(Cn2nnc3sc4c(c3c2=O)CCC(C)C4)cc1 (configuration not stated)	i	i	i	i	i
COc1cccc(NC(=O)c2cnn(-c3ccccc3)c2-n2cccc2)c1	i	i	i	i	i
CN(Cc1ccccc1)C(=S)NC(=O)c1ccccc1	i	i	i	i	31
COc1ccc(/C=c2\s/c(=C/C(=O)c3ccc(C)cc3)[nH]c2=O)c(OC)c1	54.4	136.0	i	i	i
SMILES	TRHR agonist	D1 ag	D1 antagonist	D1 potentiator	TRHR enhancer
COc1cccc2[nH]c3ccccc3c(=O)c12	i	i	i	i	i
Cc1c(Cl)c([N+](=O)[O-])nn1CCCC(=O)Nc1cccc(Cl)c1	i	i	-32	i	i
COc1ccc(C(=O)OC(C(=O)c2ccccc2)c2ccccc2)cc1 (configuration not stated)	i	i	-30	i	i
COc1cc(OC)cc(C(=O)Nc2ccc(C(=O)c3ccncc3)cc2)c1	i	i	-38.3	i	i
O=[N+]([O-])c1ccc(N2N=C(c3ccccc3)CC2c2ccccc2O)cc1 (configuration not stated)	i	63	i	i	i
COc1cc(OC)cc(C(=O)NC(=S)N2CCCCCC2)c1	i	i	i	i	i
O=C(CCC(=O)Nc1ccccc1)N/N=C/c1ccco1	i	i	i	i	38.0
COc1ccc(C2N3CC4(C)CN2CC(C)(C3)C4O)cc1 (configuration not stated)	i	i	i	i	i
Cc1cc(-c2ccc(C)c(S(=O)(=O)NCc3ccc(Br)cc3)c2)on1	i	i	i	i	i
CCOc1ccccc1CNS(=O)(=O)c1ccc(-c2coc(C)n2)cc1	i	i	i	i	i
COc1ccc(Cn2c(CO)cnc2SCc2ccc(C)cc2)cc1	i	i	i	i	i
Cc1cc2c(s1)Nc1ccccc1N=C2N1CCN(C)CC1	i	nt	-89.1	nt	i
CC(Nc1ccc(S(=O)(=O)N2CCN(C)CC2)cc1[N+](=O)[O-])c1ccccc1 (configuration not stated)	i	i	-73	i	i
CCN(c1ccccc1)c1ccc2cc(S(=O)(=O)N3CCCC3)ccc2n1	i	i	i	i	i
COC(=O)c1ccc(CSc2nc(C)nc3c2c(=O)n(C)c(=O)n3C)o1	i	i	-39	i	i
CCN1CCN(c2ccc(NC(=O)c3ccc(C#N)cc3F)cc2Cl)CC1	i	i	-43	i	i
CCCCc1nn2c(C)c(-c3ccc(OCC)cc3)nc2s1	i	i	i	i	i
CC(=O)c1cccc(NC(=O)c2ccc(OC3CSC3)cc2)c1	i	i	i	i	i
COc1cc(-c2nnc(SCC(=O)NC3CCCC3)n2C)cc(OC)c1O	i	i	-40.9	i	i
COc1cc(C2OC(=O)c3c2ccc(OC)c3OC)ccc1O (configuration not stated)	i	i	i	i	i
Cc1nn(S(=O)(=O)c2ccc(F)cc2)c(C)c1S(=O)(=O)N1CCOCC1	i	i	i	i	i
O=c1cc(N2CCOCC2)c2ccccc2o1	i	i	i	i	i
Cc1cccc(-c2cc(C(=O)O)c3c(-c4ccc(F)cc4)[nH]nc3n2)c1	i	i	i	i	i
Oc1ccc(Cl)cc1CNCc1ccc(Cl)nc1	i	42	nt	i	i
Cc1cc(NS(=O)(=O)c2ccc3nc(-c4ccccc4)[nH]c3c2)ccc1Br	i	i	i	i	i
SMILES	TRHR agonist	D1 ag	D1 antagonist	D1 potentiator	TRHR enhancer
CCN(C(=O)CN1c2ccccc2CC1C)c1c(N)n(Cc2ccccc2)c(=O)[nH]c1=O (configuration not stated)	i	i	i	46	i
COC(=O)c1ccc(C)c(NC(=O)c2nn(C)c(=O)c3ccccc23)c1	i	i	i	i	i
COc1ccc(C(=O)n2cc(C(=O)c3cc(C)ccc3O)cn2)cc1	i	i	i	i	i
COc1ccccc1N1CCN(C(=O)c2cc3c(s2)CCC3)CC1	i	i	i	i	i
COc1ccc(NC(=O)Cn2ncc3c(C)n(Cc4cccc(Cl)c4)c(C)c3c2=O)cc1	i	i	i	i	i
CCOC(=O)c1ccc(CN(Cc2ccc(C)cc2)S(=O)(=O)c2ccc(F)c(C(=O)Nc3ccc(C)c(F)c3)c2)cc1	i	i	-46	i	i
